A selection: hits, their analogues and other compounds. The true share with any hit is near 4.1%.
IDE cell inh = cellular human IDE inhibition | P14735 | HEK cells, FAbetaB cleavage, fluorescence polarization | inhibition, % at 5.59 µM | hit rate 0.41% among 320,000 | AID 434962;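 active = percent inhibition above the average of all tested compounds plus 3 SD, set per screening campaign, cut at about 16% in these data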;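 also: IDE supplied by intact live HEK cells; FP after avidin binding of uncleaved biotin substrate so inhibition keeps polarization high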
Target sequence (P14735 whole entry, looked up): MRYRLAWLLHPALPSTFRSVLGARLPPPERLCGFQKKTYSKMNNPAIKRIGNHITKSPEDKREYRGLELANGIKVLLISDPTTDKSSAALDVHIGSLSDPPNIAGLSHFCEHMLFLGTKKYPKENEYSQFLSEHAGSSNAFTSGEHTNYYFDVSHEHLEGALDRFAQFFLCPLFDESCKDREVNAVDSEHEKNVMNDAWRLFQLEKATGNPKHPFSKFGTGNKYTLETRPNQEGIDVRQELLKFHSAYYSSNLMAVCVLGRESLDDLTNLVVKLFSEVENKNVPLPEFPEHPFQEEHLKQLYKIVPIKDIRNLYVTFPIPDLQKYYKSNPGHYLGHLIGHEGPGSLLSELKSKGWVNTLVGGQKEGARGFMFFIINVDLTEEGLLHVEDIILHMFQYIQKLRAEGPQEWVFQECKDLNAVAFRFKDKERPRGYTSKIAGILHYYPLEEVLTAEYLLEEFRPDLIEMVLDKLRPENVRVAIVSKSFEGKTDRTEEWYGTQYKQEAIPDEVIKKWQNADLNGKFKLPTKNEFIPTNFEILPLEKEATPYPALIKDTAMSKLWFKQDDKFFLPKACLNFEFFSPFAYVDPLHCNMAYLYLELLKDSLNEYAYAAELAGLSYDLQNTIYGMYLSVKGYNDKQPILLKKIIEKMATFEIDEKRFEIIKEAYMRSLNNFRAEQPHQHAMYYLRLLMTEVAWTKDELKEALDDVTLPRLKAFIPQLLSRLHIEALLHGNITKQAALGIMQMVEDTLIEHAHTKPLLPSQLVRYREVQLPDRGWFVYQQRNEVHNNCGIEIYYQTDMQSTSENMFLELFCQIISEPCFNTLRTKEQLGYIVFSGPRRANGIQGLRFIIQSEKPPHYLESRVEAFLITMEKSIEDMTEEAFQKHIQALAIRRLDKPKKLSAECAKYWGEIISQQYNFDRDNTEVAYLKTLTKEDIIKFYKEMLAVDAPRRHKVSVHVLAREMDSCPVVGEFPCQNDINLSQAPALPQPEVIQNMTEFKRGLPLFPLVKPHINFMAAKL
M18AAP inhibitor = blocks P. falciparum M18 aspartyl aminopeptidase. recombinant PfM18AAP, H-Glu-NHMec fluorogenic cleavage. inhibition, % at 7.35 µM. hit rate 1.2% among 290,000. AID 1822;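 active = inhibition above the campaign mean inhibition over all tested compounds plus 3 SD, cut at about 28% in these data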
PolyA inhibitor = blocks polyadenylation in yeast reporter cells. S. cerevisiae SKY197-pL101 polyadenylation reporter, beta-gal luminescence; efflux-impaired pdr1/pdr3 knockout yeast; score 100 = 6 SD above DMSO. activity score, % at 12 µM. hit rate 0.02% among 300,000. AID 1875;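 active = lowest replicate activity score at least 50, where 100 means six control SD above control mean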;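 also: yeast exposed to compound for 9 h at 30 °C; higher score means more reporter readthrough which indicates perturbed polyadenylation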
ALR H2O2 inh = inhibitors of human sulfhydryl oxidase ALR | P55789 | purified ALR, DTT oxidation, H2O2 HRP-luminol luminescence | inhibition, % (test concentration not listed) | hit rate 3.8% among 290,000;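 active = mean replicate inhibition above about 79%, with every replicate also reaching it, limit read from the data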
CaV13 ICDI inh = Primary screen for inhibitors of IQ motif and Ca2+-dependent inactivation inhibitor domain binding in CACNA1D, Förster resonance energy transfer in living cells, …; HEK cells, CFP/YFP FRET ICDI-IQ, plate reader, 10 min; percent FRET-ratio fall versus neutral wells; inhibition, % at 12.3 µM; hit rate 0.098% among 340,000; AID 743397;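 active = mean replicate inhibition of at least 30% and at least 1% of replicates passing that level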
IDE cell activ = boosts human insulin-degrading enzyme activity in HEK cells. activation, % at 5.96 µM. hit rate 0.073% among 340,000. FAbeta-B cleavage, fluorescence polarization; 0% vehicle, 100% cell-free pure enzyme wells. P14735;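 active = activation above the mean of all tested compounds plus 3 SD, set per screening campaign, cut at about 17% in these data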
IDE cell inh cf = cellular human IDE inhibition, confirmation. shares compounds with IDE cell inh. HEK cells, FAbetaB cleavage, fluorescence polarization. inhibition, % at 5.59 µM. hit rate 51% among 1,200. AID 435028;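 active = mean inhibition across triplicate wells above the cutoff set by the earlier primary insulin-degrading enzyme screen, cut at about 16% in these data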
HEK cytotox = kills HEK cells in IDE inhibitor counter-screen | inhibition, % at 5.59 µM | hit rate 28% among 1,200 | HEK293 cytotoxicity, ATP luminescence | shares compounds with IDE cell inh; in the data active = inhibition above about 22%
Large screens that a line does not name were inactive (follow-up assays come after a bar, where shown).

CCOC(=O)N1CCC(NC(=O)CSCc2nc(-c3ccc(C)cc3)oc2C)CC1	none
CC(=O)Oc1ccc(N2C(=O)c3cccc4c([N+](=O)[O-])ccc(c34)C2=O)cc1	IDE cell inh 18 | IDE cell inh cf inactive | HEK cytotox 68
NS(=O)(=O)c1cccc(NS(=O)(=O)c2ccc(/C=C/C(=O)OCC(=O)c3ccccc3)cc2)c1	none (no result: ALR H2O2 inh)
Cc1ccccc1N1C(=O)c2cccc3c(N(C)CCO)ccc(c23)C1=O	IDE cell inh 47 (no result: CaV13 ICDI inh) | IDE cell inh cf 68 | HEK cytotox inactive
COc1ccccc1CN1C[C@@H]2C[C@@H](c3ccc4nsnc4c3)N3CCC[C@@]23C1=O	IDE cell inh 19 (no result: ALR H2O2 inh) | IDE cell inh cf inactive | HEK cytotox inactive
CC(=O)N(C1=C(Cl)C(=O)c2ccccc2C1=O)C1CCCCC1	IDE cell inh 50 | IDE cell inh cf 64 | HEK cytotox 124
Cc1ccc(NC(=O)COC(=O)c2nn(C)cc2Cl)cc1	none (no result: ALR H2O2 inh)
CN1CCC/C1=C/C=C1\SC(=S)NC1=O	IDE cell inh 76 (no result: PolyA inhibitor) | IDE cell inh cf 69 | HEK cytotox inactive
Cc1ccccc1N(CC(=O)Nc1ccc(S(=O)(=O)N2CCOCC2)cc1)S(C)(=O)=O	none
COc1ccc(C(=O)NC2CC(C)(C)NC(C)(C)C2)cc1S(=O)(=O)N1CCOCC1	none (no result: IDE cell inh, M18AAP inhibitor, PolyA inhibitor, ALR H2O2 inh, IDE cell activ)
COc1ccc2c(n1)Sc1nc3ccccc3nc1N2	IDE cell inh 28 | IDE cell inh cf 55 | HEK cytotox inactive
CCOC(=O)N1CCC(=NNS(=O)(=O)c2cccc([N+](=O)[O-])c2)CC1	none
CN(CCO)c1ncnc2c1sc1nc(N3CCOCC3)c3c(c12)CCC3	none
O=C(O)c1ccc(/C=C2\SC(=S)N(Nc3ccccc3)C2=O)cc1	none
COc1cccc(OCC(=O)O/N=C(\N)c2ccc(OC)c(OC)c2)c1	none
CN(C)c1ccc(/C=C/C(=O)c2c(O)c3ccccc3oc2=O)cc1	IDE cell inh 25 | IDE cell inh cf 36 | HEK cytotox inactive
Cc1cc(C(=O)N2CCC2(C)C(=O)NCC(C)(C)C)nn1C (stereo not drawn)	none (no result: IDE cell inh, M18AAP inhibitor, PolyA inhibitor, ALR H2O2 inh, IDE cell activ)
COc1ccc(C2CC(c3cccs3)=NN2c2ccc(C=O)cc2)cc1 (stereo not drawn)	IDE cell inh 30 (no result: IDE cell activ) | IDE cell inh cf 19 | HEK cytotox inactive
Cc1cccc(NC(=O)c2cc(-c3ccccn3)nc3ccccc23)c1C	none
O=C(NC(=S)Nc1cccc(NC(=O)c2ccccc2)c1)c1cccc([N+](=O)[O-])c1	none
COc1ccc([C@@H]2C[C@H]3CN(c4ccccc4)C(=O)[C@]34CCCN24)c(OC)c1OC	IDE cell inh 22 | IDE cell inh cf inactive | HEK cytotox inactive
O=C(O)c1cccc(-n2sc3ccccc3c2=O)c1	IDE cell inh 93 (no result: M18AAP inhibitor, PolyA inhibitor) | IDE cell inh cf 97 | HEK cytotox inactive
C=CCOc1ccc(C(=O)/C=C2/C(=O)Nc3ccccc32)cc1	none (no result: ALR H2O2 inh)
CCNc1ccc(C(=O)OCC(=O)NC(=O)NCC(C)C)cc1[N+](=O)[O-]	none
CC(=O)Nc1ccc(NC(=O)CC(NC(=O)c2ccccc2)c2ccccc2)cc1 (stereo not drawn)	none
COc1cc(/C=C2\SC(=N)N(c3ccc(F)cc3)C2=O)ccc1O	IDE cell inh 26 | IDE cell inh cf 19 | HEK cytotox inactive
CCCCNC(=O)C1(C)CCC(=O)N1CCOc1ccccc1 (stereo not drawn)	none (no result: IDE cell inh, M18AAP inhibitor, PolyA inhibitor, ALR H2O2 inh, IDE cell activ)
COCn1c(-c2cccc(Br)c2)nc2ccccc21	IDE cell inh 17 | IDE cell inh cf inactive | HEK cytotox inactive
CC(=O)c1cccc(NC(=O)COC(=O)c2cccs2)c1	none
COc1ccccc1OCc1ccc(C(=O)NC2CCCCC2)o1	none
NC(=S)N/N=C\c1ccccc1OCc1ccccc1	none (no result: CaV13 ICDI inh)
O=C(O)COCC(=O)N1CCCN(c2ccc(C(F)(F)F)cn2)CC1	none (no result: IDE cell inh)
CCCc1cc(C(=O)N2CCN(c3ccc(C(F)(F)F)cn3)CC2)sc1C	IDE cell inh 16 | IDE cell inh cf inactive | HEK cytotox inactive
CC(C)C(NS(=O)(=O)c1cccc2nsnc12)C(=O)NC1CCCCC1C (stereo not drawn)	none (no result: CaV13 ICDI inh)
O=[N+]([O-])c1cccnc1S(=O)(=O)c1ccccc1	none
S=c1nc(-c2ccc(Cl)cc2)[nH][nH]1	none (no result: ALR H2O2 inh)
COCc1cc([C@@H]2C[C@H]3CN(c4ccccc4)C(=O)[C@]34CCCN24)ccc1OC	none
O=C(CCn1c(=S)oc2ccccc21)Nc1ccccc1Br	none
CC(=O)N/N=C/c1cc(C(C)(C)C)cc(/C=N/NC(C)=O)c1O	IDE cell inh 48 (no result: PolyA inhibitor, IDE cell activ) | IDE cell inh cf 29 | HEK cytotox inactive
Cn1cc(C2=C(c3ccc(Cl)cc3Cl)C(=O)NC2=O)c2ccccc21	IDE cell inh 33 | IDE cell inh cf 60 | HEK cytotox inactive
COc1cccc(NC(=O)N2CCN(c3nc(-c4cccc(OC)c4)cs3)CC2)c1	IDE cell inh 19 | IDE cell inh cf inactive | HEK cytotox 30
Cc1ccc(-c2csc3nc[nH]c(=S)c23)cc1C	IDE cell inh 22 | IDE cell inh cf inactive | HEK cytotox inactive
COc1ccc(-n2cc(-c3ccc(Cl)cc3)[nH]c2=S)cc1	none
COc1ccccc1-n1nnnc1SCC(=O)N(CC(C)C)C1CCS(=O)(=O)C1 (stereo not drawn)	none (no result: IDE cell inh)
O=C(CSC1CC(=O)N(CCc2ccccc2)C1=O)Nc1ccc(Br)cc1 (stereo not drawn)	none
O=C(NC1CCCCC1)C1CCN(C(=O)c2ccc(-c3ccccc3)cc2)CC1	IDE cell inh 18 (no result: CaV13 ICDI inh) | IDE cell inh cf inactive | HEK cytotox inactive
C=CCNc1nc(N2CCOCC2)c(C#N)c2c1CN(C)CC2	IDE cell inh 16 (no result: ALR H2O2 inh) | IDE cell inh cf inactive | HEK cytotox inactive
COc1cccc(C(=O)Nc2cccc(-c3nnc(-c4ccccc4)o3)c2)c1	IDE cell inh 17 (no result: M18AAP inhibitor) | IDE cell inh cf inactive | HEK cytotox inactive
COc1cc(/C=C/c2nc3ccccc3c(=O)[nH]2)cc(Br)c1O	IDE cell inh 44 | IDE cell inh cf 143 | HEK cytotox inactive
CN(C)S(=O)(=O)c1cccc(NC(=O)CCc2nc3sc4c(c3c(=O)[nH]2)CCCC4)c1	IDE cell inh 22 (no result: M18AAP inhibitor, PolyA inhibitor, ALR H2O2 inh) | IDE cell inh cf inactive | HEK cytotox 25
O=C(NCCCN1CCOCC1)C(=O)N/N=C/c1cccc2ccccc12	IDE cell inh 16 | IDE cell inh cf inactive | HEK cytotox inactive
CC(=O)c1sc(N/N=C\c2ccccc2O)nc1C	IDE cell inh 31 | IDE cell inh cf 48 | HEK cytotox inactive
Cc1ccc(-c2nc3ccccc3[nH]2)cc1NC(=S)NC(=O)c1ccccc1Br	IDE cell inh 18 (no result: CaV13 ICDI inh) | IDE cell inh cf inactive | HEK cytotox 31

Source: PubChem (several laboratories)
